This note sets out measurements from PubChem BioAssay AID1851 (National Center for Advancing Translational Sciences (NCATS), 2009).

Molecules are shown by their SMILES. Several values for one entry are separate records, joined by “and”; a condition that tells them apart may be missing. Equal values may be shown once. The whole screen tested about 16,000 compounds, of which about 4,000 (25%) were called active. Another 26% or so got no clear call; they are omitted. Not all results are given here. A number with no mark means an inactive call. The call rests on the fitted dose curve; in most records, active means well fitted curve in the direction sought with a large enough effect; inconclusive means small, poorly fitted or top-dose-only effect, or effect the other way; inactive means no such curve, though single readings can be large or run the other way.
On the % scale 0 is the no-effect control and ±100 the full control effect.

The target in this assay is Cytochrome P450 2C9 (Homo sapiens) (UniProt P11712). The experiment in a line: Cytochrome panel assay with activity outcomes. To be noted: recombinant CYP, pro-luciferin dealkylation, luminescence, p450-cyp2c9; series mostly up to 57.1 µM; activity, negative = inhibition: at the top concentration.
Chain of Cytochrome P450 2C9 (Homo sapiens) (P11712 whole entry, looked up): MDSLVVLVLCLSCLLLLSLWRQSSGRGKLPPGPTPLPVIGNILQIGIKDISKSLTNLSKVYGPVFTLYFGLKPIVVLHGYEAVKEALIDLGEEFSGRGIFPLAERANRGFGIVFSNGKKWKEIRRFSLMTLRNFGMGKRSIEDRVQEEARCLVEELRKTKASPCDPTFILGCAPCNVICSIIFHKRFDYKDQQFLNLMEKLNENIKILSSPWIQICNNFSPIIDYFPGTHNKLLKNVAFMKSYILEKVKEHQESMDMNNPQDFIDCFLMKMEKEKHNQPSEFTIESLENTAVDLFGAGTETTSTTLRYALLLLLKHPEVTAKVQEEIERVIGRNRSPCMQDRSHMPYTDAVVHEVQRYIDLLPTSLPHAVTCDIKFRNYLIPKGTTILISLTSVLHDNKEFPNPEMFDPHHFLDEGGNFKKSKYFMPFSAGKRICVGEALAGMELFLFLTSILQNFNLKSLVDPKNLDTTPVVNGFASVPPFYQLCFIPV
A word on the AC50: it is the midpoint of the concentration-response curve, whichever way the signal moves. As for `C[C@@H](C(=O)NCc1cccc2ccccc12)[C@H]1C[C@]1(C)[C@H](NC(=O)OCc1ccccc1)c1ccccc1`, the AC50 was 3.16 µM (active).

`Cc1ccc(C(=O)NNC(=O)C2CCCN(c3ncccn3)C2)cc1` (centres undefined): the “activity, negative = inhibition” value was 25.8%. In the case of `CCn1c(=O)cc(SCC(=O)N2CCN(C(=O)c3ccco3)CC2)c2ccccc21`, the “activity, negative = inhibition” value was 2.34%.

Take `Cc1ccc(N(C(=O)C(F)(F)F)C(C(=O)NC2CCCCC2)c2cccs2)cc1C` (centres undefined): the “activity, negative = inhibition” value is -17.9%. For the compound `CC(C)CCNc1ncnc2[nH]ncc12`, the “activity, negative = inhibition” value was 6.22% [at 11.4 µM]. As to `Cc1ccc(OCC(=O)N/N=C\c2c(C)n(C)c3ccccc23)c([N+](=O)[O-])c1`, the “activity, negative = inhibition” value is -12%. Take `O=C(Nc1ccccc1)N1CCCC2(CCN(C(=O)c3cnccn3)CC2)C1`: the “activity, negative = inhibition” value is -14.6%. Regarding `Cc1ccc(C(=O)c2ccc(CC(=O)O)n2C)cc1`, the activity, negative = inhibition was 16.9% [at 25.6 µM]. On to `CS(=O)(=O)Nc1cccc(-c2ccc3ncnc(NCc4cccnc4)c3c2)c1`, for which the “activity, negative = inhibition” value is -11.8% [at 2.29 µM]. Regarding `COCC(=O)N1CCC2(CCN(Cc3ccccc3OC)CC2)CC1`, the “activity, negative = inhibition” value is 5.33%. `CCCC[C@@H]1C[C@H]1C(NC(=O)c1ccccc1)c1ccccc1` (some centres undefined): the AC50 was 7.94 µM (active). With `C(/C=C\c1ccccc1)=Nc1ccc2c(c1)Cc1ccccc1-2`, the activity, negative = inhibition is -24.1% [at 11.4 µM]. For `CC[C@H]1CC[C@H]2[C@@H]3CC=C4C[C@H](OC(C)=O)[C@@H](N)C[C@@]4(C)[C@H]3CC[C@@]12C`, the activity, negative = inhibition is 13.7% [at 11.4 µM].

For `CS(=O)(=O)N1CCC2(CCCN(c3ccncc3)C2)CC1`, the AC50 was 0.0794 µM (active).

For the compound `COc1ccc(OCc2nnc(SCC(=O)O)n2N)cc1`, the “activity, negative = inhibition” value is -18.9%. For the compound `C=CCn1c(=O)c2c(nc(Br)n2Cc2ccccc2Cl)n(C)c1=O`, the AC50 was 14.1 µM (active). Same read-out and setting: with `COC(=O)[C@@]1(Cc2ccccc2)[C@H]2c3cc(C(=O)N4CCCC4)n(Cc4cccc5ccccc45)c3C[C@H]2CN1C(=O)c1ccccc1` the figure was 0.251 µM (active). On to `C[N+]1(C)CCc2cc(O)c(O)cc2[C@H]1Cc1ccc(O)c(O)c1`, for which the activity, negative = inhibition is 6.54% [at 11.4 µM].

Consider `CCNc1ncc2nc(C)c(=O)n(Cc3ccc(F)cc3)c2n1`, for which the “activity, negative = inhibition” value is 18.9%.

With `O=C1C=C[C@@H](O)[C@H]2[C@@H]3C(=O)N(c4cccc(Oc5ccccc5)c4)C(=O)[C@@H]3CC[C@H]12`, the activity, negative = inhibition is -24.8% [at 11.4 µM]. Consider `COc1cnc(SCc2ccc(Cl)cc2)nc1Cl`, for which the AC50 is 22.4 µM (active).

Regarding `CCC/C=C(\CCC)C(NC(=O)Cc1ccccc1)c1ccc(C(=O)OC)cc1` (centres undefined), the AC50 was 10 µM (active). In the case of `C[C@@H]1NCC[C@H](CC(=O)O)[C@H]1CC(=O)O`, the activity, negative = inhibition is -13.5% [at 11.4 µM]. For `NC1=C2NC=N[C@@H]2N(C/C=C\c2ccccc2)C=N1`, the “activity, negative = inhibition” value was 1.29% [at 11.4 µM]. On the same count and under the same terms, as for `C[N+](C)(C)c1ncnc2c1ncn2[C@@H]1CCCCO1`, the figure is 8.84% [at 11.4 µM]. With `Nc1nc(Cl)nc2c1ncn2[C@@H]1O[C@@H](CO)[C@@H](O)[C@H]1O`, the “activity, negative = inhibition” value was -24.4%. With `Cc1nn(C(C)(C)C)c(OC(=O)c2ccco2)c1Sc1ccccc1`, the half-maximal activity concentration (AC50) was 10 µM (active).

For the compound `Cn1c2c(c(=O)n(C)c1=O)C1(C(=O)Nc3ccccc31)C(C#N)=C(N)O2` (centres undefined), the “activity, negative = inhibition” value was -25.5%.

Turning to `COc1cccc(C(C(=O)Nc2ccc(F)cc2)N(C(=O)Cn2nnc3ccccc32)C2CC2)c1` (centres undefined), the AC50 is 12.6 µM (active). Take `Cc1ccnc2nc(C(=O)OCC(=O)Nc3ccc4c(c3)OC(F)(F)O4)nn12`: the “activity, negative = inhibition” value is -25.1%. For the compound `CCN(CC)C(=S)SSC(=S)N(CC)CC`, the AC50 was 2.51 µM (active) and 398 nM (active).

As for `C[C@H](Nc1ncnc2sc3c(c12)CCC3)C(=O)O`, the “activity, negative = inhibition” value was -3.13%.

Regarding `CC1(C)CC(=O)C(C(C#Cc2ccccc2)C2=C(O)CC(C)(C)CC2=O)=C(O)C1`, the AC50 was 15.8 µM (active). With `Cc1cc(=O)[nH]c(SCC(=O)Nc2nc3c(s2)CCCC3)n1`, the AC50 was 15.8 µM (active).
